Laboratory results as given in PubChem BioAssay.
Activity calls are given as the source filed them. No stated cut-off is given here; in the data, active means inhibition above about 28%; inactive means the rest.

Test: StAR promoter reporter inhibitors, counter-screen for LRH-1 inverse agonist project, cell-based, luminescence, high throughput (AID 651611)
Conditions: StAR promoter luciferase reporter counterscreen, at 3.6 µM, hits give high values

**Q.** Which inhibition does the source give for `COc1ccc(-c2cc(C(F)F)n3ncc(C(=O)N4CCc5ccccc5C4)c3n2)cc1` here?
**A.** The inhibition was 17.2% (inactive).

**Q.** For `Cc1cc(NCCCCCCCNc2cc(C)nc3cc([N+](=O)[O-])ccc23)c2ccc([N+](=O)[O-])cc2n1`, which inhibition is on record?
**A.** The inhibition was -0.67% (inactive).

**Q.** Which inhibition does the source give for `CC(=O)c1ccc(NC(=O)COc2ccccc2C(=O)Nc2ccccc2)cc1` here?
**A.** Its inhibition is 5.25% (inactive).

**Q.** For `CCN1CCN(c2ccc(S(=O)(=O)N3CCCCC3)cc2NC(=O)/C=C/c2ccc([N+](=O)[O-])cc2)CC1`, which inhibition is on record?
**A.** Its inhibition is 0.06% (inactive).

**Q.** Which inhibition does the source give for `O=C(NCc1cccnc1)c1ccc(NC(=O)c2ccc(Br)cc2)cc1` here?
**A.** The inhibition was 70.9% (active).

**Q.** With `Cn1c(=O)c2c(nc(CN3CCOCC3)n2CC(=O)c2ccccc2)n(C)c1=O` as the compound, how does the inhibition read?
**A.** Its inhibition is -4.41% (inactive).

**Q.** With `c1ccc(-c2nc(NCc3cccnc3)c3oc4ccccc4c3n2)cc1` as the compound, how does the inhibition read?
**A.** Its inhibition is 19.2% (inactive).

**Q.** With `Cc1ccccc1C(=O)NC1CCN(CC(=O)Nc2ccc(Br)cc2)CC1` as the compound, how does the inhibition read?
**A.** The inhibition was 5.55% (inactive).

**Q.** For `CN(C)S(=O)(=O)c1ccc(C(=O)NCc2ccc3[nH]c4c(c3c2)CCCC4)cc1`, which inhibition is on record?
**A.** The inhibition was 24.6% (inactive).

**Q.** For `COc1ccc(-c2nnc(NC(=O)c3ccc([N+](=O)[O-])o3)o2)c(OC)c1`, which inhibition is on record?
**A.** The inhibition was 15.5% (inactive).

**Q.** For `Cc1cc(Cl)ccc1NC(=O)CN1C(=O)C(=O)N(C2CCCC2)C1=O`, which inhibition is on record?
**A.** The inhibition was 5.58% (inactive).

**Q.** For `COc1ccc(N2CCN(C(=O)c3ccc(CNS(=O)(=O)c4cccc(OC)c4)cc3)CC2)cc1`, which inhibition is on record?
**A.** Its inhibition is 9.25% (inactive).

**Q.** With `CCC(NC(=O)c1cc(COc2cc(C)c(Cl)c(C)c2)on1)c1ccncc1` (stereo not given) as the compound, how does the inhibition read?
**A.** Its inhibition is 0.99% (inactive).

**Q.** Which inhibition does the source give for `O=C(CCl)Nc1ccc2c(c1)OCO2` here?
**A.** Its inhibition is 37.1% (active).

**Q.** With `C/C(=N\NC(N)=S)C1(C)CCCCC1` as the compound, how does the inhibition read?
**A.** Its inhibition is 20.6% (inactive).

**Q.** For `COc1ccc(N2C(=O)C(Cl)=C(N3CCOCC3)C2=O)cc1`, which inhibition is on record?
**A.** The inhibition was 6.88% (inactive).

**Q.** Which inhibition does the source give for `CCNc1cc(N2CCCC2)ccc1[N+](=O)[O-]` here?
**A.** The inhibition was 10.6% (inactive).

**Q.** For `CCOc1cc(S(=O)(=O)NCc2ccncc2)ccc1Cl`, which inhibition is on record?
**A.** The inhibition was 21.4% (inactive).

**Q.** Which inhibition does the source give for `Cc1nc2cc(N3CCCCC3)c(NC(=O)c3cccnc3)cc2c(=O)n1Cc1ccccc1` here?
**A.** The inhibition was 10.7% (inactive).

**Q.** With `CCCN(CC(=O)Nc1ccc(C(C)=O)cc1)CC(=O)Nc1ccccc1C` as the compound, how does the inhibition read?
**A.** The inhibition was 1.27% (inactive).

**Q.** Which inhibition does the source give for `COc1ccc(NC(=O)COC(=O)CNC(=O)c2cc(OC)c(OC)c(OC)c2)cc1` here?
**A.** Its inhibition is 8.08% (inactive).

**Q.** With `N#Cc1c2c(c(NCCOCCO)n3c1nc1ccccc13)CCCC2` as the compound, how does the inhibition read?
**A.** The inhibition was 4.14% (inactive).

**Q.** With `Cc1cc(OCC(=O)N2CCC(O)CC2)c2c(C)cc(=O)oc2c1` as the compound, how does the inhibition read?
**A.** Its inhibition is 5.07% (inactive).

**Q.** For `O=C(COc1ccc(Nc2ccccc2)cc1)Nc1ccncc1`, which inhibition is on record?
**A.** The inhibition was 19.2% (inactive).

**Q.** With `O=C(Nc1ccc2oc(-c3ccncc3)nc2c1)c1ccc([N+](=O)[O-])o1` as the compound, how does the inhibition read?
**A.** Its inhibition is 34.1% (active).

**Q.** With `COc1ccc(-c2cc(-c3ccc(O)cc3)nc(N)c2C#N)cc1` as the compound, how does the inhibition read?
**A.** The inhibition was 27.8% (active).

**Q.** For `CCN(Cc1ccccc1)c1ccc(/C=N/NC(=O)c2cccc(S(=O)(=O)N3CCOCC3)c2)cc1`, which inhibition is on record?
**A.** Its inhibition is 24.6% (inactive).

**Q.** Which inhibition does the source give for `Cc1ccc(NC(=O)CN2C(=O)NC(C)(CC(C)C)C2=O)c(Br)c1` (stereo not given) here?
**A.** Its inhibition is 15.9% (inactive).

**Q.** Which inhibition does the source give for `NC(=O)C1CCN(C(=O)COc2ccc3c4c(c(=O)oc3c2)CCC4)CC1` here?
**A.** Its inhibition is 5.21% (inactive).

**Q.** Which inhibition does the source give for `CCOc1cc(/C=N/Nc2nnc(C)n2N)ccc1O` here?
**A.** The inhibition was -6% (inactive).

**Q.** For `O=C(COC(=O)c1ccc[n+]([O-])c1)Nc1ccc([N+](=O)[O-])cc1Cl`, which inhibition is on record?
**A.** Its inhibition is 17.6% (inactive).

**Q.** For `CCOc1ccc(S(=O)(=O)Nc2nc3ccccc3nc2N2CCN(C)CC2)cc1`, which inhibition is on record?
**A.** Its inhibition is -10.8% (inactive).

**Q.** With `COc1ccc(OC)c(NS(=O)(=O)c2ccc(SC)cc2)c1` as the compound, how does the inhibition read?
**A.** Its inhibition is 37.9% (active).

**Q.** For `O=C(c1ccc([N+](=O)[O-])o1)N1CCN(c2nc3c(Cl)cccc3s2)CC1`, which inhibition is on record?
**A.** Its inhibition is 10.8% (inactive).

**Q.** Which inhibition does the source give for `O=C(Nc1cc(Cl)ccc1-n1cncn1)c1ccc([N+](=O)[O-])o1` here?
**A.** The inhibition was 27% (inactive).

**Q.** Which inhibition does the source give for `COc1cc(C2c3cc4c(cc3OC(Nc3ccc(C(=O)O)cc3)C2C)OCO4)cc(OC)c1OC` (stereo not given) here?
**A.** Its inhibition is 44.5% (active).

**Q.** With `O=C(N/N=C/c1ccc(Sc2ccccn2)o1)c1cccc([N+](=O)[O-])c1` as the compound, how does the inhibition read?
**A.** Its inhibition is -2.81% (inactive).

**Q.** For `c1ccc(-n2nnnc2-c2cccc3ccccc23)cc1`, which inhibition is on record?
**A.** The inhibition was 42% (active).

**Q.** For `CCCCCCCn1ccc(=N)cc1`, which inhibition is on record?
**A.** The inhibition was 44.1% (active).

**Q.** With `CC(/C=C(\NC(=O)c1ccccc1)C(=O)N=Nc1c(O)[nH]c2ccc(C)cc12)=C\c1ccccc1` as the compound, how does the inhibition read?
**A.** The inhibition was 34.2% (active).
